Assay results: the supplement of paper PMC10503962

Test system: Trichuris muris adult worms
Assay: mean motility score (Paragon pixel variance) of adult worms (arbitrary units); higher = more motile worms, i.e. less anthelmintic effect; extreme values may be limits of the assay
Conditions: 100 µM; 24 h
Summary of the method: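 Single adult Trichuris muris worms, collected from infected NOD SCID mice, were placed in 96-well plates with 100 μL RPMI-1640 plus antibiotics and drug at 100 μM (1% v/v DMSO), then kept at 37°C and 5% CO2 for 24 h. Plates were filmed on an automated phenotyping platform (200 frames, 100 ms apart). Motility score came from Paragon pixel-variance analysis, averaged across replicate wells. Each drug had three worms in three wells, run on three separate occasions, with vehicle and positive controls.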

SMILES	mean motility score
CC(=O)Oc1cccc2c1C(=O)c1c(OC(C)=O)cc(C(=O)O)cc1C2=O [diacerein]	0
O=P(O)(O)C(O)(Cn1ccnc1)P(=O)(O)O [zoledronic acid]	1210
CC(C)NCC(O)COc1cccc2[nH]ccc12 (stereo not drawn) [pindolol]	4670
CCOC(=O)c1ncn2c1CN(C)C(=O)c1cc(F)ccc1-2 [flumazenil]	3230
O=C(O)Cc1ccc(-c2ccccc2)cc1 [felbinac]	3440
CN(C/C=C/C#CC(C)(C)C)Cc1cccc2ccccc12 [terbinafine]	4560
Clc1ccc2c(c1)CCc1cccnc1C2=C1CCNCC1 [desloratadine]	930
NCCCC[C@H](N[C@@H](CCc1ccccc1)C(=O)O)C(=O)N1CCC[C@H]1C(=O)O [lisinopril]	1970
Clc1ccccc1C(c1ccccc1)(c1ccccc1)n1ccnc1 [clotrimazole]	0
CC(C)[C@H](N)C(=O)OCCOCn1cnc2c(=O)nc(N)[nH]c21.Cl [valacyclovir hydrochloride]	4300
N[C@@H](Cc1cc(I)c(Oc2ccc(O)c(I)c2)c(I)c1)C(=O)O [liothyronine]	1020
CCCCCNC(=N)N/N=C/c1c[nH]c2ccc(OC)cc12.O=C(O)/C=C\C(=O)O [tegaserod maleate]	0
CN1Cc2c(N)cccc2C(c2ccccc2)C1 (stereo not drawn) [nomifensine]	2230
CNC(=O)c1ccccc1Sc1ccc2c(/C=C/c3ccccn3)n[nH]c2c1 [axitinib]	2490
CN1CCCC(n2nc(Cc3ccc(Cl)cc3)c3ccccc3c2=O)CC1.Cl (stereo not drawn) [azelastine hydrochloride]	396
CCC[C@H](N[C@@H](C)C(=O)N1[C@H](C(=O)O)C[C@@H]2CCCC[C@@H]21)C(=O)OCC [perindopril]	3860
CC1(C)[C@@H](O[C@H]2O[C@H](C(=O)O)[C@@H](O)[C@H](O)[C@H]2O[C@@H]2O[C@H](C(=O)O)[C@@H](O)[C@H](O)[C@H]2O)CC[C@]2(C)[C@H]3C(=O)C=C4[C@@H]5C[C@@](C)(C(=O)O)CC[C@]5(C)CC[C@@]4(C)[C@]3(C)CC[C@@H]12 [glycyrrhizin]	1890
NS(=O)(=O)c1cc2c(cc1Cl)NCNS2(=O)=O [hydrochlorothiazide]	3580
CN1CCCN=C1COC(=O)C(O)(c1ccccc1)C1CCCCC1.Cl (stereo not drawn) [oxyphencyclimine hydrochloride]	3070

SMILES	mean motility score
COCCOC(=O)C1=C(C)NC(C)=C(C(=O)OC(C)C)C1c1cccc([N+](=O)[O-])c1 (stereo not drawn) [nimodipine]	112
CCn1nc(C(=O)O)c(=O)c2cc3c(cc21)OCO3 [cinoxacin]	1110
CC(O)(P(=O)(O)O)P(=O)(O)O [etidronic acid]	3300
COC(=O)CCC(=O)CN.Cl [methyl aminolevulinate hydrochloride]	2550
Cc1ccnc2c1NC(=O)c1cccnc1N2C1CC1 [nevirapine]	2540
NC[C@H](O)c1ccc(O)c(O)c1 [noradrenaline]	3120
CN1CCC(=C2c3ccccc3C=Cc3ccccc32)CC1 [cyproheptadine]	417
N=C(N)NC(=N)NCCc1ccccc1 [phenformin]	4260
CCCCCCCCCCCCCCCCO [cetyl alcohol]	1880
Cc1[nH]c(/C=C2\C(=O)Nc3ccccc32)c(C)c1CCC(=O)O [orantinib]	3560
N#CC[C@H](C1CCCC1)n1cc(-c2ncnc3[nH]ccc23)cn1 [ruxolitinib]	3070
CCN1CCCC1CNC(=O)c1cc(S(N)(=O)=O)ccc1OC (stereo not drawn) [sulpiride]	2290
CC(C)c1c(C(=O)Nc2ccccc2)c(-c2ccccc2)c(-c2ccc(F)cc2)n1CC[C@@H](O)C[C@@H](O)CC(=O)O [atorvastatin]	2620
Cc1cc(Nc2ncc(Cl)c(Nc3ccccc3S(=O)(=O)C(C)C)n2)c(OC(C)C)cc1C1CCNCC1 [ceritinib]	1.33
Nc1ccc(C(=O)Oc2ccccc2)c(O)c1 [phenyl aminosalicylate]	1040
COc1c2ccoc2cc2oc(=O)ccc12 [bergapten]	3090
C/C(=C\C(=O)OCCCCCCCCC(=O)O)C[C@@H]1OC[C@H](C[C@@H]2O[C@H]2[C@@H](C)[C@H](C)O)[C@@H](O)[C@H]1O [mupirocin]	2520
C[C@]12CC[C@@H]3c4ccc(O)cc4CC[C@H]3[C@@H]1CCC2=O [estrone]	2280
O=C(O)[C@@H](O)[C@H](O)C(=O)O [tartaric acid]	3400
